Reference: PubChem BioAssay (Tox21)
Where “and” joins values, the source holds several entries; their conditions need not be identical. Identical values can stand only once. Results filed as inconclusive are left out. Where a call stands in place of a potency, no number is given. Some compounds were tested as several samples or in several runs, with calls that do not always agree. Calls of active or inactive are those of the source. Unless noted, calls come from the whole dose curve; as a rule, active = well fitted curve in the direction sought with a large enough effect in the repeat runs; inconclusive = weak or mixed curves; inactive = no such curve, though single readings can be large; an effect the other way counts as inactive or inconclusive.

Key:
[1] = molecular target: Aryl hydrocarbon receptor (Homo sapiens) (UniProt P35869); assay: qHTS assay to identify small molecule that activate the aryl hydrocarbon receptor (AhR) signaling pathway (AID 743085);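 note: HG2L7.5c1 human HepG2 liver cells with stably integrated DRE-driven firefly reporter; series mostly up to about 70 µM; nearly all actives have a fitted effect of over 15% in size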
Aryl hydrocarbon receptor (Homo sapiens), sequence (P35869 whole entry, looked up): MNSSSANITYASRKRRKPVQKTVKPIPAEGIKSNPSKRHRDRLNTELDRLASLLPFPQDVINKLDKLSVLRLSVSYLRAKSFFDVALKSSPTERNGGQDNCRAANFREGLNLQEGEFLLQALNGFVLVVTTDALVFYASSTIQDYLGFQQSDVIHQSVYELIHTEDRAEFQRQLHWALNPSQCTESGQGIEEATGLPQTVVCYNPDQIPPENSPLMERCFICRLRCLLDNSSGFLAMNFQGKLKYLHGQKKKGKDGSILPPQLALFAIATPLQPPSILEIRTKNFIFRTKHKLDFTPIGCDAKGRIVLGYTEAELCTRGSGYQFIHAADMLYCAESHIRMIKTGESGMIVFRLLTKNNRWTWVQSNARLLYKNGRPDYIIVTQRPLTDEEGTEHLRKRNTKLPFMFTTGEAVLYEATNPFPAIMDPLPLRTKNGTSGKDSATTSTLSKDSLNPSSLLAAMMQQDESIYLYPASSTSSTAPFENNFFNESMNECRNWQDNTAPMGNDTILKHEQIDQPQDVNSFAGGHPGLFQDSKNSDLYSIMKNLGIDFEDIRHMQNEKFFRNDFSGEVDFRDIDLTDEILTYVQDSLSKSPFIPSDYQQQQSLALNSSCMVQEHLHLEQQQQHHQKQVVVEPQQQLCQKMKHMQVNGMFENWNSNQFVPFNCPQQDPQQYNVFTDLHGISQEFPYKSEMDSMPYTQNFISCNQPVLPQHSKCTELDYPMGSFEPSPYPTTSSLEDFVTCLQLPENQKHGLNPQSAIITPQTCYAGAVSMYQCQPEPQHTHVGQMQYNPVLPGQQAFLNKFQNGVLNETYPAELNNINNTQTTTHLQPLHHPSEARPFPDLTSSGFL
Procedure, shortened: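 Steps: seed HepG2-AhR-luc cells; allow 5 h at 37C; pin-transfer test compound or vehicle; incubate 24 h at 37C; add viability dye (30 min, 37C) and read fluorescence; add luciferase substrate (30 min, RT) and read luminescence.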

[2] = qHTS assay to identify small molecule that activate the aryl hydrocarbon receptor (AhR) signaling pathway - cell viability counter screen (AID 743086);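 note: HepG2 liver cells carrying the AhR DRE luciferase reporter; series mostly up to about 70 µM; nearly all actives have a fitted effect of over 45% in size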
Procedure, shortened: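 Cytotoxicity counter screen: CellTiter-Fluor signal (30 min, 37 C) in 4000 HepG2 cells/well carrying the DRE-luciferase reporter, following 24 h compound exposure at 37 C.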

[3] = molecular target: Peroxisome proliferator-activated receptor gamma (Homo sapiens) (UniProt P37231); assay: qHTS assay to identify small molecule agonists of the peroxisome proliferator-activated receptor gamma (PPARg) signaling pathway (AID 743094; active = well fitted activation curve with a large enough effect in the signal ratio in the repeat runs, not every such curve was filed as active; the % refers to the signal ratio)
Peroxisome proliferator-activated receptor gamma (Homo sapiens), sequence (P37231 whole entry, looked up): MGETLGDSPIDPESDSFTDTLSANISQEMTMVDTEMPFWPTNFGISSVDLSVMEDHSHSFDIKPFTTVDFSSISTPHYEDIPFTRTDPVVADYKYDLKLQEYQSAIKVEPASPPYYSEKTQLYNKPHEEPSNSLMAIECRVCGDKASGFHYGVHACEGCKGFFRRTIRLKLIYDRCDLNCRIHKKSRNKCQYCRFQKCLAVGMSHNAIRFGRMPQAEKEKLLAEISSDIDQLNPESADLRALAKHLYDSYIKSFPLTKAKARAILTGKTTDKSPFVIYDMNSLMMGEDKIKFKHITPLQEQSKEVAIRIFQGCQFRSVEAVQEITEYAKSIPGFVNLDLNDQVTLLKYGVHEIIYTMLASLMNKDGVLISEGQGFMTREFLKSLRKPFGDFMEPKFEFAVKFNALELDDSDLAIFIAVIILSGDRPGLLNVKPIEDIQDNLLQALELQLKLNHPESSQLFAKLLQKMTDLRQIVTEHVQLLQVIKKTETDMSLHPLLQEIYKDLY
Procedure, shortened: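 Quantitative HTS agonist mode: stable HEK293H line with UAS-beta-lactamase reporter under PPARg control, 17 h compound exposure at 37C, fluorescence after 1 h FRET substrate loading at room temperature.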

[4] = qHTS assay to identify small molecule antagonists of the peroxisome proliferator-activated receptor gamma (PPARg) signaling pathway - cell viability counter screen (AID 743194); settings: Potency: co-treated with 50 nM rosiglitazone; note: nearly all actives have a fitted effect of over 55% in size; note: potency is the fitted concentration of half-maximal effect
Procedure, shortened: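 Viability was measured as CellTiter-Glo luminescence in GeneBLAzer PPARg UAS-bla HEK293H cells. These cells had been exposed 17 h at 37 C to compounds together with rosiglitazone at 50 nM final, with the beta-lactamase readout taken in the same wells.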

[5] = qHTS assay for small molecule agonists of the antioxidant response element (ARE) signaling pathway (AID 743202; active = well fitted activation curve with a large enough effect in the signal ratio in the repeat runs, not every such curve was filed as active; the % refers to the signal ratio)
Procedure, shortened: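 Quantitative high-throughput format in HepG2 cells bearing an integrated ARE-beta-lactamase reporter. Compound exposure lasted 16 h at 37 C, and fluorescence was read 2 h after adding LiveBLAzer B/G substrate at room temperature.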

[6] = qHTS assay for small molecule activators of the heat shock response signaling pathway (AID 743210; active = well fitted activation curve with a large enough effect in the signal ratio in the repeat runs, with a control signal flat, not every such curve was filed as active; the % refers to the signal ratio;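 note: HeLa cells with beta-lactamase reporter driven by heat shock elements; series mostly up to about 63 µM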)
Procedure, shortened: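 HeLa HSE-bla cells, overnight plating; cpd in DMSO 5 h, 37 C; LiveBLAzer B/G FRET substrate 2.5 h RT; fluorescence intensity read.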

[7] = qHTS assay to identify small molecule antagonists of the peroxisome proliferator-activated receptor delta (PPARd) signaling pathway - cell viability counter screen (AID 743213); note: nearly all actives have a fitted effect of over 50% in size; note: potency is the fitted concentration of half-maximal effect
Procedure, shortened: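 CellTiter-Glo was added to PPARd-bla HEK293H wells following 17 h compound treatment in the presence of 300 nM L165041. Luminescence was recorded after 30 min at room temperature.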

[8] = molecular target: Bile acid receptor (Homo sapiens) (UniProt Q96RI1); assay: qHTS assay to identify small molecule antagonists of the farnesoid-X-receptor (FXR) signaling pathway (AID 743217; active = well fitted inhibition curve with a large enough effect in the signal ratio in the repeat runs, not every such curve was filed as active; the % refers to the signal ratio)
Bile acid receptor (Homo sapiens), sequence (Q96RI1 whole entry, looked up): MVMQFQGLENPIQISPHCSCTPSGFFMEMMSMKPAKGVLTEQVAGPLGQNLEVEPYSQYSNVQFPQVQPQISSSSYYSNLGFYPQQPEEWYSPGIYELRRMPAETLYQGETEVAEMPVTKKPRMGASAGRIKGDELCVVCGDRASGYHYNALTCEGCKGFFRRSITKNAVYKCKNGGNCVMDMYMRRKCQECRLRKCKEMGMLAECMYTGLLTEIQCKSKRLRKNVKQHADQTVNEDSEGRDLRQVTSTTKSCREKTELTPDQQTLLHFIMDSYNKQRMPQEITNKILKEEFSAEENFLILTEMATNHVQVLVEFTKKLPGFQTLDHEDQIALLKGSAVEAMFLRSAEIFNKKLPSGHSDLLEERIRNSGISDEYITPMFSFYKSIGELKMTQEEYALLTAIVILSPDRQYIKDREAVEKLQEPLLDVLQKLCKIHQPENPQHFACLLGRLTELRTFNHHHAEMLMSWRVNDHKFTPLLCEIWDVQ
Procedure, shortened: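 Antagonist mode against 50 uM (final) chenodeoxycholic acid stimulation in FXR-bla HEK 293T cells, 16 h at 37 °C. Inhibition detected as reduced beta-lactamase activity via LiveBLAzer B/G FRET fluorescence after 2 h at room temperature.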

[9] = qHTS assay to identify small molecule agonists of the farnesoid-X-receptor (FXR) signaling pathway - cell viability counter screen (AID 743218); note: nearly all actives have a fitted effect of over 45% in size; note: potency is the fitted concentration of half-maximal effect
Procedure, shortened: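 Cytotoxicity counter-screen run in parallel, same wells: FXR-UAS-bla HEK 293T cells dosed 16 h at 37 C, viability read by CellTiter-Glo luminescence after 30 min at room temperature.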

[10] = molecular target: Bile acid receptor (Homo sapiens) (UniProt Q96RI1); assay: qHTS assay to identify small molecule agonists of the farnesoid-X-receptor (FXR) signaling pathway (AID 743220; active = well fitted activation curve with a large enough effect in the signal ratio in the repeat runs, not every such curve was filed as active; the % refers to the signal ratio)
Procedure, shortened: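 Beta-lactamase reporter under UAS control in GeneBLAzer FXR HEK 293T cells (5000/well) measured with LiveBLAzer FRET substrate after 2 h at room temperature. Compound exposure lasted 16 h at 37C.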

[11] = qHTS assay to identify small molecule antagonists of the farnesoid-X-receptor (FXR) signaling pathway - cell viability counter screen (AID 743221; active = well fitted cell-killing curve with a large enough effect in the repeat runs, not every such curve was filed as active; note: nearly all actives have a fitted effect of over 50% in size; note: potency is the fitted concentration of half-maximal effect)
Procedure, shortened: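 Quantitative HTS of the Tox21 10K library run in parallel with the beta-lactamase reporter read. HEK 293T cells carrying a UAS-driven bla reporter got compound and 50 uM CDCA (final) for 16 h; ATP-based luminescence followed.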

[12] = molecular target: Vitamin D3 receptor (Homo sapiens) (UniProt P11473); assay: qHTS assay to identify small molecule agonists of the vitamin D receptor (VDR) signaling pathway (AID 743222; calls by dose curve)
Vitamin D3 receptor (Homo sapiens), sequence (P11473 whole entry, looked up): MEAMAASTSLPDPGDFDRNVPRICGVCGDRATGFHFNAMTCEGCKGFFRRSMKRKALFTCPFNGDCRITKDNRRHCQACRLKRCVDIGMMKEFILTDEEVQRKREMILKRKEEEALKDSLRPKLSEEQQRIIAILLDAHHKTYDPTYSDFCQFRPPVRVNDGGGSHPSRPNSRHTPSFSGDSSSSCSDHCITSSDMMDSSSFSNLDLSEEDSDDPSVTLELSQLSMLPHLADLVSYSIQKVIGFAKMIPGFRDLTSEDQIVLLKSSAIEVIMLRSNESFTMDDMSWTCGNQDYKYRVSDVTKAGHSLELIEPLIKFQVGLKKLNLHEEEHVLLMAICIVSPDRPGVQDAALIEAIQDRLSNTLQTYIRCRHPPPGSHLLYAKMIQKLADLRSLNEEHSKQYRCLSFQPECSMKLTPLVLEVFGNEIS
Procedure, shortened: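 Quantitative HTS agonist-mode screen: compounds in DMSO were pin-transferred onto VDR-bla cells and incubated 16 h at 37C, 5% CO2. Reporter activity was detected with LiveBLAzer B/G FRET substrate after 2 h at room temperature.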

[13] = qHTS assay to identify small molecule agonists of the vitamin D receptor (VDR) signaling pathway - cell viability counter screen (AID 743224); note: nearly all actives have a fitted effect of over 50% in size; note: potency is the fitted concentration of half-maximal effect
Procedure, shortened: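 Viability is measured in the same wells as the VDR-bla reporter assay: after 16 h compound treatment and 2 h substrate loading, CellTiter-Glo is added and luminescence read 30 min later.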

[14] = qHTS assay for small molecule agonists of the antioxidant response element (ARE) signaling pathway - cell viability counter screen (AID 743203; calls by dose curve; note: nearly all actives have a fitted effect of over 55% in size; note: potency is the fitted concentration of half-maximal effect)
Procedure, shortened: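 Seeded at 2,000 cells/well, ARE-bla HepG2 cells were incubated 5 hrs before compound addition. After 16 hrs of treatment at 37C with 5% CO2, CellTiter-Glo reagent was added and luminescence read 30 min later.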

[15] = qHTS assay for small molecule activators of the heat shock response signaling pathway - cell viability counter screen (AID 743209); note: nearly all actives have a fitted effect of over 50% in size; note: potency is the fitted concentration of half-maximal effect
Procedure, shortened: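 First, HSE-bla HeLa cells were seeded at 1500 cells/well and kept overnight at 37 C. Next, compounds were pinned in and incubated 5 h. After the FRET substrate step, CellTiter-Glo was added and luminescence read 30 min later.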

[16] = molecular target: Peroxisome proliferator-activated receptor delta (Homo sapiens) (UniProt Q03181); assay: qHTS assay to identify small molecule agonists of the peroxisome proliferator-activated receptor delta (PPARd) signaling pathway (AID 743212; calls by dose curve)
Peroxisome proliferator-activated receptor delta (Homo sapiens), sequence (Q03181 whole entry, looked up): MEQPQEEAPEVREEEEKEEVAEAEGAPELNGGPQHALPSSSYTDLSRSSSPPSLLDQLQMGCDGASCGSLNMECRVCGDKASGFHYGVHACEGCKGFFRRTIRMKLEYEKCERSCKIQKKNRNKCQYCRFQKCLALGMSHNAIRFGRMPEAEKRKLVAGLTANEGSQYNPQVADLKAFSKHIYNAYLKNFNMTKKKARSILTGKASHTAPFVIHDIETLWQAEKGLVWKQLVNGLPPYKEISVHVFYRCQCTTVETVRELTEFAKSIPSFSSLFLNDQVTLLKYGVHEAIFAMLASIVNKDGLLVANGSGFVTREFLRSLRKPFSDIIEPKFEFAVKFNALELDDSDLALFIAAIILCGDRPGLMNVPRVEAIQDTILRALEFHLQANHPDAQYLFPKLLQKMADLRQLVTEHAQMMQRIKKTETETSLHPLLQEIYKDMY
Procedure, shortened: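 HEK293H PPARd-bla cells; 5 h preincubation 37 C/5% CO2; compound (DMSO) 37 C; LiveBLAzer B/G FRET substrate 2 h RT; fluorescence intensity.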

[17] = molecular target: Peroxisome proliferator-activated receptor delta (Homo sapiens) (UniProt Q03181); assay: qHTS assay to identify small molecule antagonists of the peroxisome proliferator-activated receptor delta (PPARd) signaling pathway (AID 743215; active = well fitted inhibition curve with a large enough effect in the signal ratio in the repeat runs, not every such curve was filed as active; the % refers to the signal ratio;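 note: cells stimulated with agonist L165041 at 300 nM final during compound exposure; series mostly up to about 62 µM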)
Procedure, shortened: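 Inhibition of L165041-driven (300 nM final) PPARd signaling is scored in HEK293H UAS-bla cells. Exposure lasts 17 h at 37 C; beta-lactamase activity is then read by FRET substrate fluorescence after 2 h at room temperature.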

[18] = molecular target: Vitamin D3 receptor (Homo sapiens) (UniProt P11473); assay: qHTS assay to identify small molecule antagonists of the vitamin D receptor (VDR) signaling pathway (AID 743223; active = well fitted inhibition curve with a large enough effect in the signal ratio in the repeat runs, not every such curve was filed as active; the % refers to the signal ratio; note: potency is the fitted concentration of half-maximal effect)
Procedure, shortened: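 Fluorescence from LiveBLAzer B/G FRET substrate, read after 2 h at room temperature, reflects beta-lactamase reporter activity in VDR-bla cells treated 16 h at 37C with compounds and agonist 1alpha,25-dihydroxyvitamin D3 (3 nM final).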

[19] = qHTS assay to identify small molecule agonists of the peroxisome proliferator-activated receptor delta (PPARd) signaling pathway - cell viability counter screen (AID 743211); note: nearly all actives have a fitted effect of over 55% in size; note: potency is the fitted concentration of half-maximal effect
Procedure, shortened: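 Viability of GeneBLAzer PPARd UAS-bla HEK293H cells was assessed after 17 h compound incubation at 37C, using CellTiter-Glo reagent added after the reporter read and luminescence recorded 30 min later.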

[20] = molecular target: Peroxisome proliferator-activated receptor gamma (Homo sapiens) (UniProt P37231); assay: qHTS assay to identify small molecule antagonists of the peroxisome proliferator-activated receptor gamma (PPARg) signaling pathway (AID 743191; calls by dose curve; note: series mostly up to about 63 µM; nearly all actives have a fitted effect of over 30% in size)
Procedure, shortened: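 Beta-lactamase reporter under UAS control in HEK293H PPARg-bla cells; compound treatment 17 h at 37C. Read-out: fluorescence intensity after 1 h room-temperature incubation with LiveBLAzer B/G FRET substrate.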

| SMILES | Potency [1] | Potency [2] | Potency [3] | Potency [4] | Potency [5] | Potency [6] | Potency [7] | Potency [8] | Potency [9] | outcome [10] | Potency [11] | outcome [12] | Potency [13] | Potency [14] | Potency [15] | outcome [16] | Potency [17] | Potency [18] | Potency [19] | Potency [20] |
| --- | --- | --- | --- | --- | --- | --- | --- | --- | --- | --- | --- | --- | --- | --- | --- | --- | --- | --- | --- | --- |
| CCOC(=O)NC(O)C(Cl)(Cl)Cl (stereo unspecified) | inactive | inactive | inactive | inactive | inactive | inactive | inactive | inactive | inactive | inactive | inactive | inactive | inactive |  |  |  |  |  |  |  |
| O=C1NC(=O)C(=O)C(=O)N1 | inactive | inactive | inactive |  | inactive |  | inactive | inactive | inactive | inactive | inactive | inactive | inactive | inactive | inactive | inactive | inactive | inactive |  |  |
| CCC(C)(C)c1ccc(O)c(C(C)(C)CC)c1 | inactive | inactive | inactive | 24.3 µM (active) and 21.9 µM (active) | inactive |  | 17.2 µM (active) and 38.9 µM (active) |  | inactive and 24.5 µM (active) |  | 19.5 µM (active) | inactive | 12.2 µM (active) and 11 µM (active) |  | 17.2 µM (active) and 17.4 µM (active) | inactive | inactive | 12.2 µM (active) and 17.4 µM (active) | 19.3 µM (active) and 19.5 µM (active) |  |
| CC(C)OC(=O)Cc1ccccc1 | inactive | inactive | inactive | inactive | inactive | inactive | inactive |  | inactive |  | inactive | inactive | inactive | inactive | inactive |  |  | inactive | inactive |  |
| C=C(C)C(=O)OCCCCOC(=O)C(=C)C | inactive | inactive | inactive |  |  | inactive | inactive |  | inactive |  | inactive | inactive | inactive | inactive | inactive | inactive | inactive |  | inactive |  |
| CC(C)(c1ccccc1)c1cc(-n2nc3ccccc3n2)c(O)c(C(C)(C)c2ccccc2)c1 | inactive | inactive | inactive |  | inactive | inactive | inactive |  | inactive |  | inactive | inactive | inactive |  | inactive | inactive | inactive | inactive | inactive |  |
| CC(C)CCCCCCCOC(=O)c1ccccc1C(=O)OCCCCCCCC(C)C | inactive | inactive | inactive |  |  | inactive | inactive | inactive | inactive | inactive | inactive | inactive | inactive | inactive | inactive |  |  | inactive | inactive | inactive |
| C=CC(=O)NC(C)(C)CC(C)=O | inactive | inactive | inactive | inactive |  | inactive | inactive |  | inactive |  | inactive | inactive | inactive | inactive | inactive | inactive | inactive | inactive |  |  |
| ClCc1ccccc1Cl | inactive | inactive | inactive |  |  | inactive |  | inactive | inactive | inactive |  | inactive |  | inactive |  |  |  |  | inactive | inactive |
| CCCBr | inactive | inactive | inactive | inactive | inactive | inactive | inactive | inactive | inactive | inactive | inactive | inactive | inactive | inactive | inactive |  |  | inactive |  |  |
| CCCCCCCCn1sccc1=O | inactive | inactive | inactive | 34.7 µM (active) and 28.9 µM (active) |  |  | 1.38 µM (active) and 1.82 µM (active) |  | 7.78 µM (active) and 5.13 µM (active) |  | 6.18 µM (active) and 4.57 µM (active) | inactive | 873 nM (active) and 1.15 µM (active) | 21.7 µM (active) and 25.5 µM (active) | inactive |  |  |  | 1.95 µM (active) and 2.04 µM (active) |  |
| CN1CC[C@]23c4c5ccc(O)c4O[C@H]2[C@@H](O)CC[C@H]3[C@H]1C5 | inactive | inactive | inactive | inactive |  |  | inactive |  | inactive |  | inactive | inactive | inactive | inactive | inactive |  |  | inactive | inactive |  |
